Common to all, as to assay: BK channel mutant inhibitors and activators – cell-based, U2OS BacMam, thallium flux, beta subunits, selectivity assay, profiling panel (AID 1259406);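 note: initial slope of Thallos dye fluorescence rise after thallium is added; log ratio against the mean of 0.3% DMSO vehicle wells on the same plate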
For assay [1], the system named is F380Y/beta2Delta. Conditions: U2OS BacMam BK variants, at 30 µM.
Assay [2] has as its system F380Y/beta4. To be noted: U2OS BacMam BK variants, at 30 µM.
Assay [3] concerns the target Calcium-activated potassium channel subunit alpha-1 (Homo sapiens) + Leucine-rich repeat-containing protein 26 (Homo sapiens) (UniProt Q12791+Q2I0M4). To be noted: U2OS BacMam BK variants, F380Y/Slo1WT/gamma1, at 30 µM.
Assay [4] concerns R275C. To be noted: U2OS BacMam BK variants, at 30 µM.
Assay [5] deals with R275C/beta1. Conditions: U2OS BacMam BK variants, at 30 µM.
Assay [6] concerns R275C/beta2Delta. To be noted: U2OS BacMam BK variants, at 30 µM.
In assay [7] the test system is R275C/beta4. To be noted: U2OS BacMam BK variants, at 30 µM.
Assay [8] deals with R275C/Slo1WT/beta2. Conditions: U2OS BacMam BK variants, at 30 µM.

A number with no mark means an inactive call. The source made the active and inactive calls.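 Rule for the calls: active = thallium flux through the channel raised or lowered by more than 3 SD from vehicle-only wells, actives on both sides; inactive = the rest.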

Calcium-activated potassium channel subunit alpha-1 (Homo sapiens) + Leucine-rich repeat-containing protein 26 (Homo sapiens), sequence (Q2I0M4 whole entry, looked up, one chain of several): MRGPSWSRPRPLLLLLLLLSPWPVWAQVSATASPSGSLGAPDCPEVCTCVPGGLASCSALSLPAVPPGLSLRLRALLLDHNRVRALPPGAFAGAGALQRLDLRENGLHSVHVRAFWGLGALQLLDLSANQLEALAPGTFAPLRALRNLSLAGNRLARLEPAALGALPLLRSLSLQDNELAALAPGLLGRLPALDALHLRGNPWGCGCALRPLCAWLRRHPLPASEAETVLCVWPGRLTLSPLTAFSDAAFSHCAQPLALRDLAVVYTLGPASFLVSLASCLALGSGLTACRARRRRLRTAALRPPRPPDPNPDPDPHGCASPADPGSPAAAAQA

In the case of `NCC1CCC(C(=O)Oc2ccc(CCC(=O)O)cc2)CC1` (stereo not given), the log fold change Tl+ flux is -0.0278 in assay [1]; -0.00261 in assay [2]; 0.0182 in assay [3]; -0.0458 in assay [4]; 0.036 in assay [5]; 0.00228 in assay [6]. The results for the log fold change Tl+ flux in assay [7] and in assay [8] were -0.0367 and -0.00395, respectively.
With `CC(=O)OCC(=O)NCCCOc1cccc(CN2CCCCC2)c1`, the log fold change Tl+ flux was 0.000408 in assay [1]; -0.0388 in assay [2]; -0.00356 in assay [3]; -0.0635 in assay [4]; 0.00812 in assay [5]; 0.0201 in assay [6]. Further, the results for the log fold change Tl+ flux in assay [7] and in assay [8] were -0.00407 and 0.00881, respectively.
Turning to `C#C[C@]1(O)CC[C@H]2[C@@H]3CCc4cc(O)ccc4[C@H]3CC[C@@]21C`, the log fold change Tl+ flux was -0.0272 in assay [1]; 0.0947 (active) in assay [3]; -0.0326 in assay [4]; 0.0956 in assay [5]; 0.155 (active) in assay [6].
Turning to `CN1[C@@H]2CC[C@H]1CC(OC(=O)c1c[nH]c3ccccc13)C2` (stereo not given in full), the log fold change Tl+ flux in assay [1] is 0.0725; in assay [2], 0.0611; in assay [3], -0.0185; in assay [4], -0.064; in assay [5], 0.026; in assay [6] it was 0.045. For the same compound, the values for the log fold change Tl+ flux in assay [7] and in assay [8] were 0.0432 and 0.00303, respectively.
In the case of `COC(=O)C1=C(C)NC(C)=C(C(=O)OCC(C)C)C1c1ccccc1[N+](=O)[O-]` (stereo not given), the log fold change Tl+ flux in assay [1] was 0.514 (active); in assay [2], 0.853 (active); in assay [3], 0.622 (active); in assay [4] it was 0.676 (active); in assay [5] it was 0.741 (active); in assay [6], 0.206 (active). The figures for the log fold change Tl+ flux in assay [7] and in assay [8] were 1.13 (active) and 1.07 (active), respectively.
With `Cn1nnc2c(C(N)=O)ncn2c1=O`, the log fold change Tl+ flux was -0.0261 in assay [1]; -0.0309 in assay [2]; 0.0144 in assay [3]; -0.00524 in assay [4]; -0.0169 in assay [5]; 0.0357 in assay [6]. In addition, the log fold change Tl+ flux is -0.0137 in assay [7] and 0.06 in assay [8].
In the case of `CC1CCN(CCCC(=O)c2ccc(F)cc2)CC1`, the log fold change Tl+ flux in assay [1] is 0.0189; in assay [3] it was 0.000816; in assay [4], 0.0359; in assay [5], -0.0458; in assay [6], 0.0277.
Taken in the same sequence, the figures for `CN(Cc1cnc2nc(N)nc(N)c2n1)c1ccc(C(=O)N[C@@H](CCC(=O)O)C(=O)O)cc1` were -0.018, 0.0152, 0.0652, -0.0323 and 0.0014.
For `CC(C)(C)C(O)/C=C/c1ccc2c(c1)OCO2` (stereo not given), the log fold change Tl+ flux was -0.034 in assay [1]; 0.0193 in assay [2]; 0.00833 in assay [3]; -0.0106 in assay [4]; 0.0195 in assay [5]; -0.0731 in assay [6]. The results for the log fold change Tl+ flux in assay [7] and in assay [8] were -0.0258 and -0.0107, respectively.
For the compound `CN1CCN(C2=Nc3cc(F)ccc3Cc3ccccc32)CC1`, the log fold change Tl+ flux is 0.0383 in assay [1]; 0.075 in assay [2]; -0.0172 in assay [3]; -0.0264 in assay [4]; 0.0276 in assay [5]; 0.0198 in assay [6]. Besides, the log fold change Tl+ flux is 0.0369 in assay [7] and 0.0225 in assay [8].
Turning to `COc1ccc(CN2CCN(C(c3ccc(F)cc3)c3ccc(F)cc3)CC2)c(OC)c1OC`, the log fold change Tl+ flux was -0.015 in assay [1]; 0.0162 in assay [2]; -0.00669 in assay [3]; -0.0264 in assay [4]; -0.0636 in assay [5]; -0.0699 in assay [6]. Also, the log fold change Tl+ flux is 0.0197 in assay [7] and -0.00919 in assay [8].
Take `CN(C)CCCSc1ccccc1NC(=O)/C=C/c1ccccc1`: the log fold change Tl+ flux was 0.0654 in assay [1]; 0.0123 in assay [3]; 0.063 in assay [4]; 0.0477 in assay [5]; 0.0394 in assay [6].
Regarding `c1cnc(N2CCN(Cc3ccc4c(c3)OCO4)CC2)nc1`, the log fold change Tl+ flux in assay [1] is -0.0184; in assay [3], 0.0386; in assay [4] it was -0.0353; in assay [5], 0.0391; in assay [6], -0.006.
The like results for `COc1ccc(CC2c3cc(OC)c(OC)cc3CC[N+]2(C)CCC(=O)OCCCCCOC(=O)CC[N+]2(C)CCc3cc(OC)c(OC)cc3C2Cc2ccc(OC)c(OC)c2)cc1OC` (stereo not given) were, in that order, -0.00992, -0.0136, -0.0147, 0.0284 and -0.0198.
Regarding `COc1cc(C)nc(-n2nc(C)cc2OC)n1`, the log fold change Tl+ flux in assay [1] was -0.0214; in assay [2], -0.018; in assay [3], -0.00579; in assay [4], 0.031; in assay [5], 0.00544; in assay [6] it was 0.0107. The log fold change Tl+ flux in assay [7] is -0.0217; in assay [8] it was -0.00369.
As to `Nc1[nH]c(=O)ncc1F`, the log fold change Tl+ flux is 0.0238 in assay [1]; 0.00948 in assay [2]; 0.00877 in assay [3]; 0.0013 in assay [4]; -0.0522 in assay [5]; 0.00516 in assay [6]. In addition, the log fold change Tl+ flux in assay [7] was -0.00411; in assay [8] it was -0.0674.
As to `O=C(O)/C=C/c1ccc(Cn2ccnc2)cc1`, the log fold change Tl+ flux in assay [1] was -0.0133; in assay [2] it was 0.00948; in assay [3] it was -0.0199; in assay [4], 0.0013; in assay [5], 0.0161; in assay [6], 0.00561. In addition, the log fold change Tl+ flux was -0.0096 in assay [7] and 0.0187 in assay [8].
As to `Cc1cccc(C)c1OCC(C)N` (stereo not given), the log fold change Tl+ flux in assay [1] is 0.00522; in assay [2], 0.033; in assay [3], 0.0106; in assay [4], 0.0441; in assay [5], 0.0258; in assay [6], 0.00537. The log fold change Tl+ flux in assay [7] is 0.0107; in assay [8] it was 0.0729.
With `CC(C)(C)NC(=O)[C@H]1CC[C@H]2[C@@H]3CC[C@H]4NC(=O)C=C[C@]4(C)[C@H]3CC[C@]12C`, the log fold change Tl+ flux in assay [1] was 0.0468; in assay [2] it was 0.00105; in assay [3], -0.00445; in assay [4] it was -0.0443; in assay [5] it was -0.0219; in assay [6] it was 0.0533. The log fold change Tl+ flux in assay [7] was 0.00132; in assay [8], -0.0253.
As to `CC(C)(O)c1ccccc1CC[C@@H](SCC1(CC(=O)O)CC1)c1cccc(/C=C/c2ccc3ccc(Cl)cc3n2)c1`, the log fold change Tl+ flux is 0.312 (active) in assay [1]; 0.64 (active) in assay [2]; 0.354 (active) in assay [3]; 0.131 (active) in assay [4]; 0.782 (active) in assay [5]; 0.293 (active) in assay [6]. The log fold change Tl+ flux was 0.977 (active) in assay [7] and 0.13 (active) in assay [8].
For the compound `CC(C)c1nc(CN(C)C(=O)N[C@H](C(=O)N[C@@H](Cc2ccccc2)C[C@H](O)[C@H](Cc2ccccc2)NC(=O)OCc2cncs2)C(C)C)cs1`, the log fold change Tl+ flux is -0.548 (active) in assay [1]; -0.505 (active) in assay [2]; -0.199 (active) in assay [3]; -0.232 (active) in assay [4]; 0.0641 in assay [5]; -0.208 (active) in assay [6]. For the same compound, the log fold change Tl+ flux is -0.0726 in assay [7] and 0.0476 in assay [8].

The values are drawn from PubChem BioAssay.
